The test concerns Trypanosoma brucei. The experiment in a line: Trypanosoma brucei 72 hour study. On the set-up: scale not given: in the data most compounds retested in dose-response had high values. The class given is functional, organism-based.

SMILES strings stand for the structures. In all, about 66,000 compounds went through this assay and about 960 (1.5%) showed an effect of 50% or more. The sample holds strong results, similar compounds and a random draw of the others, so the mix is not that of the screen.

Consider `CO[C@H]1CN(C(=O)OC(C)(C)C)CC1NCc1cccn1C` (some centres not stated), for which the “Percent Effect” value (30 µM, 30.03 µM) worked out at -31.18%. For `Cl.c1cnc2c(c1)cc([C@@H]1CCCO1)n2CCN1CCOCC1`, the “Percent Effect” value (30.3 µM, […]) is -1.684%. For the molecule `O=C(CCc1cccs1)N1CCc2[nH]nc(COc3ccccc3)c2C1`, the “Percent Effect” value (30 µM, 30.03 µM) is recorded as 68.24%.

Turning to `FC1(F)CCN(Cc2cccnc2)CC12CCN(c1cnccn1)C2.O=C(O)C(F)(F)F.O=C(O)C(F)(F)F.O=C(O)C(F)(F)F` (configuration not stated), the “Percent Effect” value (30.3 µM, […]) was -8.346%.

Consider `Cc1cc2c(=O)n3c(nc2s1)CCN(Cc1[nH]cnc1C)CC3.Cl`, for which the “Percent Effect” value (30.3 µM, […]) is listed as -2.938%.

For `CCCc1nnc(NCCc2noc(C3CCC3)n2)o1`, the “Percent Effect” value (30 µM, 30.03 µM) is listed as -16.87%. For the molecule `CC(C)CS(=O)(=O)N1C[C@H]2C[C@H](C(=O)N3CCN(C)CC3)[C@@H](C1)O2.O=C(O)C(F)(F)F`, the “Percent Effect” value (30.3 µM, […]) was found to be -51.72%.

For the molecule `CNC(=O)[C@@H]1CCO[C@@H]2CCN(Cc3ccsc3)C[C@H]21.O=C(O)C(F)(F)F`, for the setting “30.3 µM, […]”, the “Percent Effect” value amounted to -300.6%. For `CCOc1ccccc1-c1cc(N)[nH]n1.Cl`, the “Percent Effect” value (30.3 µM, […]) is recorded as -3.53%. Consider `Cc1cccc(CNCC2COC3(CCCCC3)O2)c1C` (configuration not stated), for which, for the setting “30 µM, 30.03 µM”, the “Percent Effect” value stood at -30.8%.

`COc1cccc(Nc2nc(C3CCCNC3)c3ccccn23)c1.Cl` (configuration not stated): under “30.3 µM, […]”, the “Percent Effect” value is on record as -1.342%. The same measure, in the same setting: the value for `Cc1cc(C(=O)N2CCc3nc(C4CCCN4)ncc3C2)cs1.Cl` (configuration not stated) was -23.19%; that for `COc1ccc(C2Nc3cc(Cl)ccc3C3=NCCN32)cc1CO` (configuration not stated) was 83.77%. As to `CN(C)C(=O)COC[C@]12COC[C@H]1CN(Cc1ccccc1)C2.O=C(O)C(F)(F)F`, the “Percent Effect” value (30.3 µM, […]) was -79.79%.

For `COCCNC(=O)c1cc2c(c3ccccc3n2C)n1C(=O)N(C)C`, the “Percent Effect” value (30 µM, 30.03 µM) is given as 28.71%. Still for that read-out and setting: the result for `CCc1nc(NCC(=O)N2CCOCC2)c2c(n1)c(C)nn2CC` reads 60.24%; that for `Cc1occc1C(=O)NCC(=O)NCCCOc1ccc(F)cc1`, -42.11%. For the molecule `Clc1ccc(C2NCCc3cc4c(cc32)OCCO4)cc1` (configuration not stated), the “Percent Effect” value (30.3 µM, […]) is given as -20.9%. Still for that read-out and setting: the result for `CCOCCCNCc1cc2c(C)cc(C)cc2n2c(=O)n(C)nc12` reads 2.995%; that for `Cc1occc1C(=O)N1CCC2(CC1)CC(OCc1ccccn1)CO2.O=C(O)C(F)(F)F` (configuration not stated), -782.3%. Take `CN1CCNC(Cc2ccc(-c3ccncc3)cc2)C1=O.Cl` (configuration not stated): under “30.3 µM, […]”, the “Percent Effect” value is recorded as -41.95%. Consider `Cc1ccc(CN(Cc2ccncc2)C2CC(C)(C)NC(C)(C)C2)o1.O=C(O)CC(O)(CC(=O)O)C(=O)O`, for which the “Percent Effect” value (30.3 µM, […]) was -22.8%. As to `Nc1nccnc1C(=O)NC1CCN(Cc2ccccc2)C1` (configuration not stated), the “Percent Effect” value (30 µM, 30.03 µM) worked out at 52.39%. As to `O=C(Nc1nccs1)NC1CCN(Cc2ccccc2)C1` (configuration not stated), the “Percent Effect” value (30 µM, 30.03 µM) was -14.85%. For `Nc1nccnc1C(=O)NC1CCCN(Cc2c(F)cccc2F)C1` (configuration not stated), the “Percent Effect” value (30 µM, 30.03 µM) was -36.01%. On to `c1ccc(N2CCC(OCC3CCCCO3)CC2)nc1` (configuration not stated), for which the “Percent Effect” value (30.3 µM, […]) is -91.25%. Still for that read-out and setting: the value for `COc1cc(CNCC(O)c2ccccc2)cc2c1OCO2.Cl` (configuration not stated) was 51.8%; that for `COc1cc(CNCCn2ccnc2)cc2c1OCO2.Cl` was 6.439%. In the case of `COc1cc(CNCc2ccc(C(C)O)cc2)cc2c1OCO2` (configuration not stated), the “Percent Effect” value (30 µM, 30.03 µM) is listed as 8.941%.

Take `Cc1cccc(COc2ccc(C(C)N)cc2)c1.Cl` (configuration not stated): the “Percent Effect” value (30 µM, 30.03 µM) is recorded as 102.3%. Consider `Cc1cccc(COc2ccc(C(C)NS(N)(=O)=O)cc2)c1` (configuration not stated), for which the “Percent Effect” value (30 µM, 30.03 µM) amounted to 4.364%. Still for that read-out and setting: the value for `Cc1cccc(COc2ccc(C(C)NC(=O)CNC(N)=O)cc2)c1` (configuration not stated) was 6.871%; that for `CN1CC[C@H]2OCC[C@@H](C(=O)NCc3ccco3)[C@@H]2C1.O=C(O)C(F)(F)F` was -30.69%; that for `COc1ccnc(N2C[C@@H]3CC[C@H](C2)N(CC2CCC2)C3=O)n1` was 0.242%. As for `O=C(O)C(F)(F)F.O=C1CC[C@H]2[C@H](CCN2S(=O)(=O)C2CC2)N1CCN1CCCC1`, under “30.3 µM, […]”, the “Percent Effect” value is -16.69%. For `COc1cccc2c1ccn2CCC(=O)NCCCC(=O)O`, the “Percent Effect” value (30 µM, 30.03 µM) is recorded as 53.78%.

For the molecule `COc1cccc2c1ccn2CCNC(=O)CC(C)C`, where the note is “30 µM, 30.03 µM”, the “Percent Effect” value is -27.5%. `COCC(=O)NCCn1ccc2c(OC)cccc21`: where the note is “30 µM, 30.03 µM”, the “Percent Effect” value was found to be 21.63%. Same read-out and setting: the value for `CC(C)(C)c1ncc2c(n1)CN(C(=O)c1ccncc1)C2` was -0.7468%; that for `CC(C)(C)c1ncc2c(n1)CN(C(=O)c1ccc(-c3nc[nH]n3)cc1)C2` was 54.09%. The same measure, in the same setting: the result for `CN(C)c1ccc(C(=O)N2Cc3cnc(C(C)(C)C)nc3C2)cc1` reads -40.98%. In the case of `O=C(C1CCOCC1)N1CCO[C@H]2[C@H](Oc3cccnc3)CC[C@@H]21.O=C(O)C(F)(F)F`, under “30 µM, 30.03 µM”, the “Percent Effect” value is given as -14.62%. `CCN(CC)C(=O)CN(C)C(=O)c1ccc(-c2ccsc2)nc1C`: the “Percent Effect” value (30 µM, 30.03 µM) is on record as -62.98%. On the same count and under the same terms, the value for `Cc1cc(CN(C)C(=O)CC(C)C)no1` was -35.18%; that for `COc1ccccc1CC(C)CC(=O)N(C)Cc1cc(C)on1` (configuration not stated) was 72.44%.

Turning to `COc1ccccc1CC(=O)N(C)Cc1cc(C)on1`, the “Percent Effect” value (30 µM, 30.03 µM) is listed as -10.42%. As to `CCc1nccn1C1CCCN(C(=O)C2=NN(C)C(=O)CC2)C1` (configuration not stated), under “30.3 µM, […]”, the “Percent Effect” value was -18.44%.
